MITF inh: human MITF inhibition, primary screen; AlphaScreen MITF homodimerization, bead proximity signal; inhibition, % at 2.6 µM; 650,000 compounds, 0.91% hits; AID 1259374; in the data active = inhibition above about 50%
Target sequence (O75030 whole entry, looked up): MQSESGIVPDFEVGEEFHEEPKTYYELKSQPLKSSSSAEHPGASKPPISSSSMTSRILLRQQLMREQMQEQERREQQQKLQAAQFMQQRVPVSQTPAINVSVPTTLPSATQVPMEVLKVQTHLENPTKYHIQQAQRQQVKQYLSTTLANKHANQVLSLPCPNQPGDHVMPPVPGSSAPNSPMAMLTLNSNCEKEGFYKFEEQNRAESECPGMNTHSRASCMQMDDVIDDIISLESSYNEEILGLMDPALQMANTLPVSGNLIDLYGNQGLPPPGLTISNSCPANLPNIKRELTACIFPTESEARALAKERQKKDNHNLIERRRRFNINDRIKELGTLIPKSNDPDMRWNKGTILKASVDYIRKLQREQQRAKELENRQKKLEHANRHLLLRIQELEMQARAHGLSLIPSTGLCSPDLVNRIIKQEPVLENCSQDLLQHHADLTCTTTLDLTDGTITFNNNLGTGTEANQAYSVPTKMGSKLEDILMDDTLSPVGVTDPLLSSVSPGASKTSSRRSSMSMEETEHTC
TEAD-YAP block: TEAD-YAP interaction inhibition; HEK-TIYL cells, TEAD-Gal4/YAP UAS-luciferase luminescence; inhibition, % at 9.12 µM; 640,000 compounds, 1.4% hits; in the data active = inhibition above about 32%
FBW7 act: activators of human E3 ligase FBW7. normalized activity (activation), % at 26.1 µM. 650,000 compounds, 0.13% hits. Q969H0. AlphaScreen FBW7–phospho-cyclin E peptide binding, activator screen; in the data active = normalized activity above about 1.9%;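 note: purified mutant Fbw7 with reduced substrate affinity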
GPR151 ag: activates the human receptor GPR151. Q8TDV0. PathHunter beta-arrestin GPR151 cells, luminescence. 650,000 compounds, 1% hits. AID 1508602. activation, % at 11.2 µM; in the data active = activation above about 4.9%
Large screens that a line does not name were inactive. Only some compounds are listed: those with a hit (about 3.5% of all), similar ones and a draw of the others.

NCCOc1cc(C(=O)Nc2ccc3[nH]ncc3c2)ccn1	TEAD-YAP block 72.2
Cc1cccc(N2CCN(C(=O)c3c(-c4ccccc4)noc3C)CC2)c1C	TEAD-YAP block 53.0
O=C(COC(=O)Cc1ccc(-c2ccccc2)cc1)NNC(=O)c1ccccc1	none
CC(C)c1ccc(-c2c(C#N)c(N)nc3sc(C(=O)c4ccc(Br)cc4)c(N)c23)cc1	none
Cn1nc(CC(=O)Nc2ccc(F)cc2F)c2ccccc2c1=O	TEAD-YAP block 34
COCCN1C(=O)c2ccccc2C(C(=O)N2CCOCC2)C1c1ccc(F)cc1 (stereo unspecified)	none
Cc1cc(NS(=O)(=O)c2ccc(Nc3ncc([N+](=O)[O-])cc3[N+](=O)[O-])cc2)nc(C)n1	none
c1coc(CNc2c(-c3cccs3)nc3cnccn23)c1	none
CCOc1ccc(N2C(=O)NC(=O)/C(=C\c3ccc(O)c(OC)c3)C2=O)cc1	none
Cn1c([N+](=O)[O-])cnc1/C=C(\O)c1ccccc1	none
Cc1csnc1NC(=O)c1c(N)nc2c(c1C(F)(F)F)OC1=C(CCC1)O2	TEAD-YAP block 96
O=c1c(O)c(-c2cc(O)c(O)c(O)c2)oc2cc(O)cc(O)c12	MITF inh 82
COc1cc(C(=O)Nc2sc3c(c2C#N)CCC3)cc(OC)c1OC	TEAD-YAP block 41
Nc1c(C(=O)Nc2ccc(F)cc2)nnn1Cc1cccc(Cl)c1	TEAD-YAP block 33
CCCNc1nc(Nc2ccc(-n3ccnc3)cc2)nc2c1ncn2-c1ccccc1	TEAD-YAP block 48.6
Cc1ccc(C(=O)Nc2ccc(C(=O)O)cc2)cc1	TEAD-YAP block 45
O=C(Nc1cccc(O)c1)c1c(O)c2c([nH]c1=O)CCCC2	TEAD-YAP block 56
CCC(Sc1nc2ccccc2c(=O)n1CCc1ccc(OC)c(OC)c1)C(=O)N1CCOCC1 (stereo unspecified)	none
Cc1ccc(C(=O)/C=C/Nc2ccccc2O)cc1	none
COc1ccccc1/C=C1\C(=O)ON=C1c1ccccc1	MITF inh 70
Oc1c(C(Nc2ccccc2)c2ccccn2)ccc2cccnc12 (stereo unspecified)	MITF inh 94
O=C(Nc1ccc2[nH]ncc2c1)[C@@H](O)CSc1ccc(Br)cc1	none
O=C(/C=C/c1ccco1)Nc1nnc(Cc2ccc(F)cc2)s1	TEAD-YAP block 55
CCN(CC)c1ccc(/C=N/N=C(N)N)c(O)c1	TEAD-YAP block 50
Cc1ccc(CNc2ccnc3c(-c4ccccc4CO)cnn23)c(C)c1	none
O=C(Nc1ncc([N+](=O)[O-])s1)c1ccc(Br)cc1F	TEAD-YAP block 85
Cn1nccc1Nc1nc(C(=O)NCc2ccccc2)cs1	none
CC(C)n1c(NCCN2CCOCC2)nc2c(Nc3ccccc3)ncnc21	TEAD-YAP block 41
OCCNc1ncnc2nc(N3CCN(Cc4ccc5c(c4)OCO5)CC3)[nH]c12	none
Cc1ccc(C)c(NC(=O)C(C)N2Cc3ccccc3C2=O)c1 (stereo unspecified)	none
Cc1cc(NC(=O)c2ccc3c(c2)C(=O)N(CC2CCCO2)C3=O)no1 (stereo unspecified)	none
CCc1c(C)sc2ncn3c(=O)n(CCN4CCCC4)nc3c12	FBW7 act 21
Cc1nn(CC(=O)NCc2ccccc2Br)c(=O)c2cccn12	none
O=C(COC(=O)c1ccc2c(c1)C(=O)N(Cc1ccco1)C2=O)Nc1ccc2c(c1)CCC2	none
Cn1cc(-c2ncoc2-c2ccnc(Nc3ccc(N4CCOCC4)cc3)c2)cn1	none
COc1ccc(C2=NS(=O)(=O)N(C)C(C(=O)Nc3ccc(F)cc3F)=C2)cc1OC	none
c1ccc(CN2CCC(N3CCN(C4CCCCCC4)CC3)CC2)cc1	none
CCOc1ccc(NC(=O)c2ncn[nH]2)cc1	TEAD-YAP block 39.4
COc1ccc(-n2nc(C(=O)NCC(=O)NCC3COc4ccccc4O3)c3ccccc3c2=O)cc1OC (stereo unspecified)	TEAD-YAP block 36
Cc1ccccc1CN1CCC(N2CCCC2)CC1	none
Cc1cc2c(c(=O)[nH]1)C(=O)O/C2=C\c1cccs1	none
Cc1cc(F)c(F)cc1C(=O)N1CCN(c2cc(C)c([N+](=O)[O-])cc2F)CC1	none
Fc1cccc(-c2nc3ccccc3[nH]2)c1	none
O=C(c1cnn(-c2ccccc2)n1)N1CCN(c2cc(N3CCCCC3)ncn2)CC1	none
Cc1cnc(Nc2ccc(N3CCOCC3)cc2)nc1Nc1ccc2c(c1)OCO2	TEAD-YAP block 79.6

Compound activity deposited in PubChem BioAssay by The Scripps Research Institute Molecular Screening Center.
